Measured values taken from PubChem BioAssay (NCATS).
Results filed as inconclusive are left out. Calls of active or inactive are those of the source. Calls come from the whole dose curve; as a rule, active = well fitted curve in the direction sought with a large enough effect; inconclusive = small, poorly fitted or top-dose-only effect, or another doubt; inactive = no such curve, though single readings can be large; an effect the other way counts as inactive or inconclusive.

How the values were obtained:
[1] = biological target: Protein phosphatase 1D (Homo sapiens) (UniProt O15297); assay: RapidFire Mass Spectrometry qHTS Assay for Modulators of WT P53-Induced Phosphatase 1 (WIP1) (AID 1347424); note: series mostly up to about 63 µM
Protein phosphatase 1D (Homo sapiens), sequence (O15297 whole entry, looked up): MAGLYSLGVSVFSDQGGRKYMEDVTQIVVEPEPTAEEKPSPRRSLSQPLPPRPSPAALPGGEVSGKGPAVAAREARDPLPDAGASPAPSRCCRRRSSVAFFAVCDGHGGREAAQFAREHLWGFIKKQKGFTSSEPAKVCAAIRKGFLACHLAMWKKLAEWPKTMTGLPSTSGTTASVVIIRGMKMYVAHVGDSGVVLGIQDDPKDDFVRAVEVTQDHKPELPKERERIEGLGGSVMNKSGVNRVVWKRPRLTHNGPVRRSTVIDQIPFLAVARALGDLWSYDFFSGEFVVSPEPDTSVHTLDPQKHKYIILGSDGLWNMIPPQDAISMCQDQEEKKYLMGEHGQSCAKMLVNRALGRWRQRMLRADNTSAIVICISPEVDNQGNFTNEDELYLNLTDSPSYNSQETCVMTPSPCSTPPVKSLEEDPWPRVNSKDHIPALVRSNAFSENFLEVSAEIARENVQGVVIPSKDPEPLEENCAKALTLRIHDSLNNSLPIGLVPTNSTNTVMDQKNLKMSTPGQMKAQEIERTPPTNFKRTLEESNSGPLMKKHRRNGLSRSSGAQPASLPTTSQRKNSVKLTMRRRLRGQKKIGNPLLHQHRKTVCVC
Procedure, shortened: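 RapidFire MS readout of dephosphorylated VEPPL-S-QETFS product, with 1 uM isotope-labelled peptide standard. Reaction: 10 nM WIP1, 2 uM phosphopeptide substrate, 5 min, room temperature, after 1 h compound preincubation; stopped with 0.5% formic acid.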

[2] = biological target: Protein phosphatase 1D (Homo sapiens) (UniProt O15297); assay: Rhodamine-PBP qHTS Assay for Modulators of WT P53-Induced Phosphatase 1 (WIP1) (AID 1347425)
Procedure, shortened: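 Steps: enzyme with Rh-PBP sensor and compounds, room-temperature incubation of 1 hr, baseline read, addition of VEPPL-pS-QETFS (10 uM final), kinetic fluorescence reads at 525/598 nm. Activity equals final minus baseline signal.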

[3] = Primary qHTS for inhibitors of La Crosse Virus (LACV) - induced cell death in SH-SY5Y cells (AID 1508616);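 note: top concentration of the series differs between compounds; higher means more rescue of cells from virus-induced death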
Procedure, shortened: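 Rescue of virus-induced death was read as ATPLite luminescence after 6 days at 37C, scaled between DMSO wells with LACV and without virus. Cells were SH-SY5Y, 6000/well, infected at 0.01 MOI after compound addition.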

[4] = biological target: Calcium and integrin-binding protein 1 (Homo sapiens) (UniProt Q99828); assay: Primary qHTS for Identification of Calcium Integrin Binding Protein 1 (CIB1) Competitor (AID 1508620);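 note: GST tagged CIB1 binding a fluorescein labelled alphaIIb integrin peptide tracer; top concentration of the series differs between compounds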
Calcium and integrin-binding protein 1 (Homo sapiens), sequence (Q99828 whole entry, looked up): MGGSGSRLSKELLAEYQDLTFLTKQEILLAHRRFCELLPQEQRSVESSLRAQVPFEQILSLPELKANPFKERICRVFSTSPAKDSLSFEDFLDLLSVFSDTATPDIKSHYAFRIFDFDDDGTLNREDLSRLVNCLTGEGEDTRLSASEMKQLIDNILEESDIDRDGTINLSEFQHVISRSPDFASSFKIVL
Procedure, shortened: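 Fluorescence polarization competition: GST-tagged CIB1 (1 uM final) preincubated with compound 15 min at room temperature, then FITC-labelled alphaIIb peptide (100 nM final) added. After 15 min at room temperature, polarization read at Ex 480/Em 540.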

Measured: Potency

O=[N+]([O-])c1cccc(S(=O)(=O)NCCNS(=O)(=O)c2cccc([N+](=O)[O-])c2)c1
inactive: [1] | [2] | [3] | [4]

NS(=O)(=O)Cc1noc2ccccc12
inactive: [1] | [2] | [3] | [4]

O=C(Nc1cccc(C2=NCCN2)c1)Nc1cccc(C2=NCCN2)c1
inactive: [1] | [2] | [3] | [4]

OCCOCCN1CCN(C2=Nc3ccccc3Sc3ccccc32)CC1
inactive: [1] | [2] | [3] | [4]

CN(C)CCOC(c1ccc(Cl)cc1)c1ccccn1 (centres undefined)
inactive: [1] | [2] | [3] | [4]

CCOC(=O)C(C#N)=C(c1ccccc1)c1ccccc1
inactive: [1] | [2] | [3] | [4]

CCN(CC)CCNC(=O)c1cc(Br)c(N)cc1OC
inactive: [1] | [2] | [3] | [4]

CCC(C(=O)OCCOCCN(CC)CC)c1ccccc1 (centres undefined)
inactive: [1] | [2] | [3] | [4]

O=C(O)Cc1csc(-c2ccc(Cl)cc2)n1
inactive: [1] | [2] | [3] | [4]

CC(=O)Nc1ccc(OC(=O)c2ccccc2OC(C)=O)cc1
inactive: [1] | [2] | [3] | [4]

CN(CCCN1c2ccccc2CCc2ccccc21)CC(=O)c1ccc(Cl)cc1
inactive: [1] | [2] | [3] | [4]

NCCNC(=O)c1ccc(Cl)cn1
inactive: [1] | [2] | [3] | [4]

C[C@]12CCC(=O)C=C1C=C[C@@H]1[C@@H]2CC[C@@]2(C)[C@H]1CC[C@@]21CCC(=O)O1
inactive: [1] | [2] | [3] | [4]

NS(=O)(=O)c1ccc(Cl)c(S(N)(=O)=O)c1
inactive: [1] | [2] | [3] | [4]

CN(C)CCN1C(=O)c2ccccc2N(C)c2ccccc21
inactive: [1] | [2] | [3] | [4]

CCN(CC)CCNC(=O)COc1ccc(OC)cc1
inactive: [1] | [2] | [3] | [4]

OC(C#CCN1CCCC1)(c1ccccc1)c1ccccc1
inactive: [1] | [2] | [3] | [4]

Nc1ccc(S(=O)(=O)Nc2cnc3ccccc3n2)cc1
inactive: [1] | [2] | [3] | [4]

CCOC(=O)Nc1ccc2c(c1)N(C(=O)CCN1CCOCC1)c1ccccc1S2
inactive: [1] | [2] | [3] | [4]

O=[N+]([O-])c1ccc(/C=N\O)o1
inactive: [1] | [2] | [3] | [4]

CCc1ccc(C(=O)C(C)CN2CCCCC2)cc1 (centres undefined)
inactive: [1] | [2] | [3] | [4]

CCCCCCCCNC(C)C(O)c1ccc(SC(C)C)cc1 (centres undefined)
inactive: [1] | [2] | [3] | [4]

CO[C@]12C[C@@H](COC(=O)c3cncc(Br)c3)CN(C)[C@@H]1Cc1cn(C)c3cccc2c13
inactive: [1] | [2] | [3] | [4]

C[C@@H](O)[C@H]1C(=O)N2C(C(=O)O)=C(S[C@@H]3CN[C@H](CNS(N)(=O)=O)C3)[C@H](C)[C@H]12
inactive: [1] | [2] | [3] | [4]

CCCCCCCCCCCCOCCOCCOCCOCCOCCOCCOCCOCCOCCO
inactive: [1] | [2] | [3] | [4]

CC(=O)NO
inactive: [1] | [2] | [3] | [4]

C[C@@H](O)[C@H]1C(=O)N2C(C(=O)O)=C([C@H]3CCCO3)S[C@H]12
inactive: [1] | [2] | [3] | [4]

N/C(=N\N=C\c1ccc(Cl)cc1)N/N=C/c1ccc(Cl)cc1
inactive: [1] | [2] | [3] | [4]

CCCCC(CC)COC(=O)/C=C/c1ccc(OC)cc1 (centres undefined)
inactive: [1] | [2] | [3] | [4]

CC[C@]12CCCN3CCc4c(n(c5ccccc45)C(=O)C1)[C@@H]32
inactive: [1] | [2] | [3] | [4]

O=C(CCN1CCN2CCCC2C1)N1c2ccccc2Sc2ccc(Cl)cc21 (centres undefined)
inactive: [1] | [2] | [3] | [4]

CCOC(=O)[C@@](C)(N)Cc1ccc(O)c(O)c1
inactive: [1] | [2] | [3] | [4]

CC(CNC1CCCCC1)OC(=O)c1ccccc1 (centres undefined)
inactive: [1] | [2] | [3] | [4]

CC(C(=O)O)c1cccc(Oc2ccccc2)c1 (centres undefined)
inactive: [1] | [2] | [3] | [4]

O=C(Nc1ccccc1)OCC(CN1CCCCC1)OC(=O)Nc1ccccc1 (centres undefined)
inactive: [1] | [2] | [3] | [4]

CCC1Nc2cc(Cl)c(S(N)(=O)=O)cc2S(=O)(=O)N1 (centres undefined)
inactive: [1] | [2] | [3] | [4]
